Results: PubChem BioAssay (NCATS)
Results filed as inconclusive are left out. Where a call stands in place of a potency, no number is given. A number with no mark means an inactive call. Activity calls are given as the source filed them. Calls follow the shape of the dose curve; as a rule, active = well fitted cell-killing curve with a large enough effect; inconclusive = small, poorly fitted or top-dose-only effect, or effect the other way; inactive = no such curve, though single readings can be large or run the other way.

experiment: Viability qHTS for spleen associated tyrosine kinase inhibitor (SYKi) drug resistant MV4-11 cells (AID 1963824); settings: SYKi-resistant MV4-11 viability, CellTiter-Glo, 72 h; series mostly up to 45 µM; also: nearly all actives have a fitted effect of over 35% in size
How it was run: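 SYK-inhibitor-resistant MV4-11 AML cells were seeded at 500 per well onto compound and cultured 72 hours (37 °C, 5% CO2). CellTiter-Glo was then added, and after 10 min at room temperature, luminescence gave viability.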
Potency is read from the fitted curve at half-maximal effect.

Structure (SMILES)	Potency	viability, % of control
Cn1nccc1-c1ccccc1Oc1ccc(S(=O)(=O)Nc2nccs2)cc1C#N	13 µM (active)	–
COc1c(C)c2c(c(O)c1C/C=C(\C)CC/C=C(\C)CCC(=O)O)C(=O)OC2	inactive	–
CC1(C)CCC2(C(=O)OC3OC(COC4OC(CO)C(O)C(O)C4O)C(O)C(O)C3O)CCC3(C)C(=CCC4C5(C)CCC(OC6OCC(O)C(O)C6O)C(C)(C)C5CCC43C)C2C1O (stereo not drawn)	–	90.4% [at 9.25 µM]
CCc1ccc(N(CC(C)C)S(=O)(=O)c2ccc(OCC3CCOCC3)c(CO)c2)cc1	18.6 µM (active)	–
C/C=C(\C)C(=O)OC1C(C)C2(O)C3C=C(C)C(=O)C3CC(CO)=CC2C2C(C)(C)C12OC(C)=O (stereo not drawn)	inactive	–
CC1(C)S[C@@H]2[C@H](NC(=O)[C@H](N)c3ccc(O)cc3)C(=O)N2[C@H]1C(=O)O	inactive	–
C=C1[C@H](OC(C)=O)[C@H]2[C@@H](OC(=O)c3ccccc3)[C@@H](C)C[C@]2(O)[C@@H](OC(C)=O)[C@H](C)/C=C/C(C)(C)C(=O)[C@H](OC(C)=O)[C@H]1OC(C)=O	inactive	–
C=C1CCC2[C@](C)(CO)CCC[C@@]2(C)[C@@H]1CCC1=CCOC1=O (stereo partly drawn)	7.18 µM (active)	–
